{"source": "PubChem BioAssay (NCATS)", "note": "Inconclusive results are not listed. The source made the active and inactive calls. Calls follow the shape of the dose curve; as a rule, active = well fitted inhibition curve with a large enough effect; inconclusive = small, poorly fitted or top-dose-only effect; inactive = flat fitted curve, though single readings scatter."}
{"system": "HaCat", "test": "Cytotoxic Profiling of Annotated Libraries Using Quantitative High-Throughput Screening (AID 1296008); also: nearly all actives have a fitted effect of over 60% in size", "details": "Five cell lines viability, CellTiter-Glo ATP luminescence, 48-72 h; max response: stronger effect = lower value", "method_in_brief": "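Cytotoxicity was measured as CellTiter-Glo ATP luminescence, read after 10 min at room temperature. Compound treatment of the cells lasted 48 or 72 hr at 37 degrees Celsius in a qHTS format.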"}
{"smiles": "CC1(C)C[C@H]2C3=CCC4[C@@]5(C)CC[C@H](O[C@H]6O[C@H](C(=O)O)[C@@H](O)[C@H](O)[C@H]6O[C@H]6O[C@H](CO)[C@@H](O)[C@H](O)[C@H]6O[C@@H]6O[C@H](CO)[C@@H](O)[C@H](O)[C@H]6O)[C@](C)(CO)C5CC[C@@]4(C)[C@]3(C)CC[C@@]2(C)[C@H](O[C@@H]2OC[C@H](O)[C@H](OC3O[C@H](CO)[C@@H](O)[C@H](O)[C@H]3O)[C@H]2O)[C@@H]1O", "note": "(stereo not given in full)", "outcome": "inactive"}
{"smiles": "COc1cc(C[C@H]2COC(=O)[C@@H]2Cc2ccc(O)c(OC)c2)ccc1O", "outcome": "inactive"}
{"smiles": "O=C(OCc1cccc(O)c1O[C@@H]1O[C@H](CO)[C@@H](O)[C@H](O)[C@H]1O)C1(O)C(=O)C2C=CC1C1C=CC(=O)C(O)(C(=O)OCc3cccc(O)c3O[C@@H]3O[C@H](CO)[C@@H](O)[C@H](O)[C@H]3O)C21", "note": "(stereo not given in full)", "outcome": "inactive"}
{"smiles": "CC(=O)NC(CCC(=O)O)C(=O)NCCc1ccc(O)cc1", "note": "(stereo not given)", "outcome": "inactive"}
{"smiles": "CC(=O)O[C@@H]1C[C@]2(C)[C@@]3(CCC4[C@@]5(C)CC[C@H](O[C@@H]6O[C@H](C(=O)O)[C@@H](O)[C@H](O[C@@H]7O[C@H](CO)[C@H](O)[C@H](O)[C@H]7O[C@@H]7O[C@@H](C)[C@H](O)[C@@H](O)[C@H]7O[C@@H]7OC[C@](O)(CO)[C@H]7O)[C@H]6O[C@@H]6O[C@H](CO)[C@H](O)[C@H](O)[C@H]6O)C(C)(C)C5CC[C@]42C)O[C@@H](O)[C@]12C3CC(C)(C)[C@@H](OC(=O)/C=C/c1ccc(O)c(O)c1)[C@@H]2OC(=O)/C=C/c1ccccc1", "note": "(stereo not given in full)", "outcome": "inactive"}
